Assay results from the supplement of paper PMC4022240.
± gives the standard deviation.

T1: HaloTag-ATRX ADD domain (163-292)
T1 chain: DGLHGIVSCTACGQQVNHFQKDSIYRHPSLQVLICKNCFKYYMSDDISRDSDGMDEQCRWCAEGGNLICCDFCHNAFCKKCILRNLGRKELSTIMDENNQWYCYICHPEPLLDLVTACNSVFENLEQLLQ


Target: T1, HaloTag-ATRX ADD domain (163-292)
Test: peptide microarray binding signal (635 nm), min-max normalized on array (fraction of array maximum); higher = stronger binding
Conditions: peptide region: Unmod H4 variant; binder concentration: 50 nM
Outline: (§1)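 Binding signal is the mean intensity of triplicate spots, min-max scaled within each library. Histone 13-mer peptide–cellulose conjugates were spotted in triplicate on nitrocellulose with a Cy3 tracer and blocked overnight at 4°C. Probing lasted 1 h at 4°C, either with biotin-labelled HaloTag reader fusions (10 nM to 1 μM) and streptavidin-Alexa Fluor 647 or with rabbit histone antibodies (1:10,000 to 1:2,000) and anti-rabbit Alexa 647. An Axon GenePix 4000B read signal at 635 nm and misprints at 532 nm.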

**Q.** For SGRGKGGKGLGKG [Unmod H4 variant S G R G K G G K G L G K G], which “peptide microarray binding signal” value is on record?
**A.** 0.00426 ± 0.00016

**Q.** GKGGAKRHRKVLR [Unmod H4 variant G K G G A K R H R K V L R] was tested. Which “peptide microarray binding signal” value did it give?
**A.** 0.00508 ± 0.0001

**Q.** How did the “peptide microarray binding signal” value turn out when ISGLIYEETRGVL [Unmod H4 variant I S G L I Y E E T R G V L] was run?
**A.** 0.00266 ± 3.1e-05

**Q.** With IQGITKPAIRRLA [Unmod H4 variant I Q G I T K P A I R R L A] as the binder, how does the “peptide microarray binding signal” value read?
**A.** 0.0496 ± 0.0034

Same assay, conditions: peptide region: Unmod H4 variant; binder concentration: 500 nM

**Q.** Which “peptide microarray binding signal” value does the source give for SGRGKGGKGLGKG [Unmod H4 variant S G R G K G G K G L G K G] here?
**A.** 0.009 ± 0.00081

**Q.** GKGGAKRHRKVLR [Unmod H4 variant G K G G A K R H R K V L R] was tested. Which “peptide microarray binding signal” value did it give?
**A.** 0.0113 ± 0.00031

**Q.** For ISGLIYEETRGVL [Unmod H4 variant I S G L I Y E E T R G V L], which “peptide microarray binding signal” value is on record?
**A.** 0.00776 ± 0.0036

**Q.** How did the “peptide microarray binding signal” value turn out when IQGITKPAIRRLA [Unmod H4 variant I Q G I T K P A I R R L A] was run?
**A.** 0.0842 ± 0.0024

These binders were tested against HaloTag-ING2 PHD (mouse Ing2 200-280) in the same assay as above. Conditions: peptide region: Unmod H4 variant; binder concentration: 10 nM.
Outline: as §1

**Q.** With SGRGKGGKGLGKG [Unmod H4 variant S G R G K G G K G L G K G] as the binder, how does the “peptide microarray binding signal” value read?
**A.** 0.00412 ± 0.00013

**Q.** With GKGGAKRHRKVLR [Unmod H4 variant G K G G A K R H R K V L R] as the binder, how does the “peptide microarray binding signal” value read?
**A.** 0.00292 ± 0.00011

**Q.** For ISGLIYEETRGVL [Unmod H4 variant I S G L I Y E E T R G V L], which “peptide microarray binding signal” value is on record?
**A.** 0.00233 ± 7.4e-05

**Q.** With IQGITKPAIRRLA [Unmod H4 variant I Q G I T K P A I R R L A] as the binder, how does the “peptide microarray binding signal” value read?
**A.** 0.0565 ± 0.0092

Same assay, conditions: peptide region: Unmod H4 variant; binder concentration: 100 nM

**Q.** How did the “peptide microarray binding signal” value turn out when SGRGKGGKGLGKG [Unmod H4 variant S G R G K G G K G L G K G] was run?
**A.** 0.0136 ± 0.0012

**Q.** Which “peptide microarray binding signal” value does the source give for GKGGAKRHRKVLR [Unmod H4 variant G K G G A K R H R K V L R] here?
**A.** 0.00836 ± 0.00085

**Q.** Which “peptide microarray binding signal” value does the source give for ISGLIYEETRGVL [Unmod H4 variant I S G L I Y E E T R G V L] here?
**A.** 0.00319 ± 0.00013

**Q.** With IQGITKPAIRRLA [Unmod H4 variant I Q G I T K P A I R R L A] as the binder, how does the “peptide microarray binding signal” value read?
**A.** 0.119 ± 0.019

Each binder was assayed against anti-H3K4me3 antibody ab8580 in the same assay as above. Conditions: peptide region: Unmod H4 variant; binder concentration: 1:2,000 dilution.
Outline: as §1

**Q.** For SGRGKGGKGLGKG [Unmod H4 variant S G R G K G G K G L G K G], which “peptide microarray binding signal” value is on record?
**A.** 0.000831 ± 3.2e-05

**Q.** GKGGAKRHRKVLR [Unmod H4 variant G K G G A K R H R K V L R] was tested. Which “peptide microarray binding signal” value did it give?
**A.** 0.000472 ± 9.3e-06

**Q.** With ISGLIYEETRGVL [Unmod H4 variant I S G L I Y E E T R G V L] as the binder, how does the “peptide microarray binding signal” value read?
**A.** 0.00109 ± 5.1e-05

**Q.** How did the “peptide microarray binding signal” value turn out when IQGITKPAIRRLA [Unmod H4 variant I Q G I T K P A I R R L A] was run?
**A.** 0.0125 ± 0.0012

Same assay, conditions: peptide region: Unmod H4 variant; binder concentration: 1:10,000 dilution

**Q.** With SGRGKGGKGLGKG [Unmod H4 variant S G R G K G G K G L G K G] as the binder, how does the “peptide microarray binding signal” value read?
**A.** 0.00108 ± 1.9e-05

**Q.** Which “peptide microarray binding signal” value does the source give for GKGGAKRHRKVLR [Unmod H4 variant G K G G A K R H R K V L R] here?
**A.** 0.000856 ± 1.8e-05

**Q.** For ISGLIYEETRGVL [Unmod H4 variant I S G L I Y E E T R G V L], which “peptide microarray binding signal” value is on record?
**A.** 0.00114 ± 1.2e-05

**Q.** Which “peptide microarray binding signal” value does the source give for IQGITKPAIRRLA [Unmod H4 variant I Q G I T K P A I R R L A] here?
**A.** 0.0159 ± 0.0013

Each binder was assayed against anti-H3K9me3 antibody ab8898 in the same assay as above. Conditions: peptide region: Unmod H4 variant; binder concentration: 1:2,000 dilution.
Outline: as §1

**Q.** SGRGKGGKGLGKG [Unmod H4 variant S G R G K G G K G L G K G] was tested. Which “peptide microarray binding signal” value did it give?
**A.** 0.000438 ± 8.5e-06

**Q.** For GKGGAKRHRKVLR [Unmod H4 variant G K G G A K R H R K V L R], which “peptide microarray binding signal” value is on record?
**A.** 0.000302 ± 3.1e-06

**Q.** Which “peptide microarray binding signal” value does the source give for ISGLIYEETRGVL [Unmod H4 variant I S G L I Y E E T R G V L] here?
**A.** 0.0004228 ± 4.1e-06

**Q.** IQGITKPAIRRLA [Unmod H4 variant I Q G I T K P A I R R L A] was tested. Which “peptide microarray binding signal” value did it give?
**A.** 0.00663 ± 0.00078

Same assay, conditions: peptide region: Unmod H4 variant; binder concentration: 1:10,000 dilution

**Q.** How did the “peptide microarray binding signal” value turn out when SGRGKGGKGLGKG [Unmod H4 variant S G R G K G G K G L G K G] was run?
**A.** 0.000692 ± 7.3e-06

**Q.** How did the “peptide microarray binding signal” value turn out when GKGGAKRHRKVLR [Unmod H4 variant G K G G A K R H R K V L R] was run?
**A.** 0.00075 ± 7.9e-06

**Q.** ISGLIYEETRGVL [Unmod H4 variant I S G L I Y E E T R G V L] was tested. Which “peptide microarray binding signal” value did it give?
**A.** 0.000807 ± 1.5e-05

**Q.** With IQGITKPAIRRLA [Unmod H4 variant I Q G I T K P A I R R L A] as the binder, how does the “peptide microarray binding signal” value read?
**A.** 0.00957 ± 0.00076

Target: T1, HaloTag-ATRX ADD domain (163-292)
Test: as above
Conditions: peptide region: Unmod H3 variant; binder concentration: 50 nM
Outline: as §1

**Q.** How did the “peptide microarray binding signal” value turn out when RVTIMPKDIQLAR [Unmod H3 variant R V T I M P K D I Q L A R] was run?
**A.** 0.00552 ± 9e-05

Same assay, conditions: peptide region: Unmod H3 variant; binder concentration: 500 nM

**Q.** How did the “peptide microarray binding signal” value turn out when RVTIMPKDIQLAR [Unmod H3 variant R V T I M P K D I Q L A R] was run?
**A.** 0.0187 ± 0.001

These binders were tested against HaloTag-ING2 PHD (mouse Ing2 200-280) in the same assay as above. Conditions: peptide region: Unmod H3 variant; binder concentration: 10 nM.
Outline: as §1

**Q.** Which “peptide microarray binding signal” value does the source give for RVTIMPKDIQLAR [Unmod H3 variant R V T I M P K D I Q L A R] here?
**A.** 0.0177 ± 0.00085

Same assay, conditions: peptide region: Unmod H3 variant; binder concentration: 100 nM

**Q.** For RVTIMPKDIQLAR [Unmod H3 variant R V T I M P K D I Q L A R], which “peptide microarray binding signal” value is on record?
**A.** 0.0422 ± 0.0028

The binders below were run against anti-H3K4me3 antibody ab8580 in the same assay as above. Conditions: peptide region: Unmod H3 variant; binder concentration: 1:2,000 dilution.
Outline: as §1

**Q.** With RVTIMPKDIQLAR [Unmod H3 variant R V T I M P K D I Q L A R] as the binder, how does the “peptide microarray binding signal” value read?
**A.** 0.00585 ± 0.00079

Same assay, conditions: peptide region: Unmod H3 variant; binder concentration: 1:10,000 dilution

**Q.** RVTIMPKDIQLAR [Unmod H3 variant R V T I M P K D I Q L A R] was tested. Which “peptide microarray binding signal” value did it give?
**A.** 0.00782 ± 0.00068

What follows are binders tested against anti-H3K9me3 antibody ab8898 in the same assay as above. Conditions: peptide region: Unmod H3 variant; binder concentration: 1:2,000 dilution.
Outline: as §1

**Q.** Which “peptide microarray binding signal” value does the source give for RVTIMPKDIQLAR [Unmod H3 variant R V T I M P K D I Q L A R] here?
**A.** 0.00403 ± 0.00079

Same assay, conditions: peptide region: Unmod H3 variant; binder concentration: 1:10,000 dilution

**Q.** RVTIMPKDIQLAR [Unmod H3 variant R V T I M P K D I Q L A R] was tested. Which “peptide microarray binding signal” value did it give?
**A.** 0.00375 ± 0.00014
